# PubChem BioAssay AID1540 (National Center for Advancing Translational Sciences (NCATS), 2009)
# Where “and” joins values, the source holds several entries; their conditions need not be identical. Identical values can stand only once. Records with an inconclusive call do not appear. Calls of active or inactive are those of the source. The call rests on the fitted dose curve; in most records, active means well fitted activation curve with a large enough effect; inconclusive means small, poorly fitted or top-dose-only effect, or effect the other way; inactive means flat fitted curve, though single readings scatter.
# Target: Pyruvate kinase PKM (Homo sapiens) (UniProt P14618)
# Sequence (P14618 whole entry, looked up, canonical isoform): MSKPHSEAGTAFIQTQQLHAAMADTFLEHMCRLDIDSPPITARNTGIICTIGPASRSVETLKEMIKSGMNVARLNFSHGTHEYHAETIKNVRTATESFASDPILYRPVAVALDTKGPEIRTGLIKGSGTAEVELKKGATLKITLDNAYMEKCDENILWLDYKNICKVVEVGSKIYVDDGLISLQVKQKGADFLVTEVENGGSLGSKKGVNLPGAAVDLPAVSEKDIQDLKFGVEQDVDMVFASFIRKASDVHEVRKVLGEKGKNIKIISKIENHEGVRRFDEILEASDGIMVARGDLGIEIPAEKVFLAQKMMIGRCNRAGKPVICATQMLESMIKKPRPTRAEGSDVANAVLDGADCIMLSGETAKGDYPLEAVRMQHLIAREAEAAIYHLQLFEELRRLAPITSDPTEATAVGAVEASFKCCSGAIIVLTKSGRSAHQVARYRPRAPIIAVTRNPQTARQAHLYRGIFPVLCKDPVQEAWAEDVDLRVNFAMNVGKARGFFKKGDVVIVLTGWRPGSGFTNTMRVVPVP
# Experiment: Secondary assay for Activators of Human Pyruvate Kinase M2 isoform
# Details: purified hPK-M2, LDH-coupled NADH fluorescence kinetic; series mostly up to 57.5 µM; activation: at the top concentration
# From the text: Confirmatory assay NIH Chemical Genomics Center [NCGC] Matthew G. Vander Heiden, M.D., Ph.D. [Harvard Medical School, 77 Avenue Louis Pasteur, Boston, MA 02115] NCGC Assay Overview: Human pyruvate kinase muscle 2 (hPK-M2)enzyme was supplied as a highly purified (>95% pure) preparation from Harvard Medical School and a secondary assay was used to evaluate compounds. This assay couples the formation of pyruvate from hPK-M2 using lactate dehydrogenase (LDH) and NADH. The depletion of NADH is followed in a fluorescent-based kinetic assay that follows the formation of pyruvate to lactate, as catalyzed LDH (described by Hannaert et al., 2002)1 Pyruvate kinase substrates, PEP and ADP, were present in the assay at 0.1 mM and 4 mM respectively. In this kinetic assay initial rates were determined by following the fluorescence of NADH depletion.
# NCGC Assay Protocol Summary: Three uL of substrate mix (final concentration, 50 mM Tris-Cl pH 8.0, 200 mM KCl, 15 mM MgCl2, 0.1 mM PEP, 4.0 mM ADP, and 0.2 mM NADH) was dispensed into black-solid 1536 well plates. 23 nL of compounds were delivered by a pin tool and 1 uL of enzyme mix (final concentrations, 10 nM hPK-M2 and 1 uM of LDH) was added. Plates were immediately placed in ViewLux (Perkin Elmer) and NADH fluorescence was determined at 30 second exposure intervals for between 3 and 6 minutes. Data were normalized to the uninhibited and EC100 activation using known activators such as fructose-bis-phosphate.
Compound,Potency,activation
C[C@H]1CN(S(=O)(=O)c2ccc3c(c2)OCCO3)CCN1S(=O)(=O)c1c(F)cccc1F,5010 nM (active),
Cn1c2cc(B(O)O)sc2c2cnn(Cc3c(F)cccc3Cl)c(=O)c21,6310 nM (active),
CN1CCOc2ccc(S(=O)(=O)N3CCN(S(=O)(=O)c4c(F)cccc4F)CC3)cc21,3.55 µM (active) and 708 nM (active),
COc1cc2c(s1)c1cnn(Cc3ccccc3F)c(=O)c1n2C,158 nM (active),
O=S(=O)(c1ccc2c(c1)OCCO2)N1CCN(S(=O)(=O)c2cc(F)c(F)cc2F)CC1,562 nM (active),
O=C1CN(S(=O)(=O)c2ccc3c(c2)OCCO3)CCN1S(=O)(=O)c1c(F)cccc1F,2820 nM (active),
COc1cc(F)c(S(=O)(=O)N2CCN(S(=O)(=O)c3ccco3)CC2)c(F)c1,116 nM (active),
Cc1cc2c(s1)c1cnn(Cc3ccc(F)cc3F)c(=O)c1n2C,178 nM (active),
O=C1CN(S(=O)(=O)c2c(F)cccc2F)CCN1S(=O)(=O)c1ccc2c(c1)OCCO2,2510 nM (active),
O=C(O)Cc1cc(F)c(S(=O)(=O)N2CCN(S(=O)(=O)c3ccc4c(c3)OCCO4)CC2)cc1F,14100 nM (active),
O=S(=O)(c1ccc2c(c1)OCCO2)N1CCCN(S(=O)(=O)c2c(F)cccc2F)CC1,891 nM (active),
CCc1cc2c(s1)c1cnn(Cc3ccccc3F)c(=O)c1n2C,631 nM (active),
O=S(=O)(c1cccc(F)c1)N1CCN(S(=O)(=O)c2ccc3c(c2)OCCO3)CC1,1000 nM (active),
CC(=O)Nc1cccc(S(=O)(=O)N2CCCN(S(=O)(=O)c3ccc4c(c3)OCCO4)CC2)c1,819 nM (active),
Cn1c2cc(C(=O)O)sc2c2cnn(Cc3ccccc3F)c(=O)c21,8910 nM (active),
CSc1cc2c(s1)c1cnn(Cc3ccccc3F)c(=O)c1n2C,708 nM (active),
Cc1ccc(C)c(OC2=NS(=O)(=O)c3ccccc32)c1,,-6.5% (inactive)
Cc1ccc(Cn2ncc3c4sc(C)cc4n(C)c3c2=O)c(C)c1,1780 nM (active),
O=S(=O)(c1ccc2c(c1)OCCO2)N1CCN(S(=O)(=O)c2ccc3c(c2)OCCO3)CC1,398 nM (active),
Cc1cc2c(s1)c1cnn(Cc3cccc(Cl)c3)c(=O)c1n2C,355 nM (active),

Compound,Potency,activation
COc1cc(F)c(S(=O)(=O)N2CCN(S(=O)(=O)c3cccs3)CC2)c(F)c1,51.7 nM (active),
O=S(=O)(c1ccc2c(c1)OCCCO2)N1CCN(S(=O)(=O)c2c(F)cccc2F)CC1,501 nM (active),
COc1cccc(Cn2ncc3c4sc(B(O)O)cc4n(C)c3c2=O)c1,17800 nM (active),
Cn1c2ccsc2c2cnn(Cc3ccc(F)cc3)c(=O)c21,562 nM (active),
C=Cc1cc(F)c(S(=O)(=O)N2CCN(S(=O)(=O)c3ccc4c(c3)OCCO4)CC2)cc1F,2000 nM (active),
O=S(=O)(c1ccc2ccccc2c1)N1CCN(S(=O)(=O)c2c(F)cccc2F)CC1,8.91 µM (active) and 158 nM (active),
COc1ccc(Cn2ncc3c4sc(C)cc4n(C)c3c2=O)cc1F,1120 nM (active),
Nc1cccc(S(=O)(=O)N2CCN(S(=O)(=O)c3c(F)cccc3F)CC2)c1,206 nM (active),
CC1(C)CCc2cc(S(=O)(=O)N3CCN(S(=O)(=O)c4c(F)cccc4F)CC3)ccc2O1,5.01 µM (active) and 631 nM (active),
Cc1nc2ccc(S(=O)(=O)N3CCN(S(=O)(=O)c4c(F)cccc4F)CC3)cc2s1,631 nM (active),
CNc1cccc(S(=O)(=O)N2CCN(S(=O)(=O)c3ccc4c(c3)OCCO4)CC2)c1,,17.9% (inactive)
Cc1cc2c(s1)c1cnn(Cc3cccc(Cn4ncc5c6sc(C)cc6n(C)c5c4=O)c3F)c(=O)c1n2C,35500 nM (active),
O=S(=O)(c1cccc(O)c1)N1CCN(S(=O)(=O)c2c(F)cccc2F)CC1,183 nM (active),
Nc1ccc(S(=O)(=O)N2CCCN(S(=O)(=O)c3ccc4c(c3)OCCO4)CC2)cc1,366 nM (active),
Cn1c2cc(C#N)sc2c2cnn(Cc3ccccc3F)c(=O)c21,355 nM (active),
CC(O)c1cc2c(s1)c1cnn(Cc3ccccc3F)c(=O)c1n2C (stereo not given),398 nM (active),
COc1cc(F)c(S(=O)(=O)N2CCCN(S(=O)(=O)c3ccc(N)cc3)CC2)c(F)c1,1300 nM (active),
COCCCc1cc(F)c(S(=O)(=O)N2CCN(S(=O)(=O)c3ccc4c(c3)OCCO4)CC2)cc1F,3160 nM (active),
C[C@H]1CN(S(=O)(=O)c2c(F)cccc2F)CCN1S(=O)(=O)c1ccc2c(c1)OCCO2,5010 nM (active),
CC(C)c1cc2c(s1)c1cnn(Cc3ccccc3F)c(=O)c1n2C,1410 nM (active),
